These results are taken from PubChem BioAssay (Tox21).

Each structure is given as a SMILES string. Results filed as inconclusive are left out. Entries that show only a call come without a potency. Calls of active or inactive are those of the source. Calls come from the whole dose curve.

The target in the test is Beta-2 adrenergic receptor (Homo sapiens) (UniProt P07550). As to the kind of experiment: Adrenergic beta2 receptor (ADRB2) small molecule agonists, cell-based qHTS assay (AID 1963593).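 Note: CHO cells stably overexpressing human ADRB2.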 The gist of the method: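 CHO cells stably over-expressing ADRB2 were plated overnight at 37C, then dosed with compounds plus a stimulation mix containing 100uM IBMX and 25uM Ro-20-1724 for 0.5hr at room temperature. cAMP was measured by HTRF competition, 1hr.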
Chain of Beta-2 adrenergic receptor (Homo sapiens) (P07550 whole entry, looked up): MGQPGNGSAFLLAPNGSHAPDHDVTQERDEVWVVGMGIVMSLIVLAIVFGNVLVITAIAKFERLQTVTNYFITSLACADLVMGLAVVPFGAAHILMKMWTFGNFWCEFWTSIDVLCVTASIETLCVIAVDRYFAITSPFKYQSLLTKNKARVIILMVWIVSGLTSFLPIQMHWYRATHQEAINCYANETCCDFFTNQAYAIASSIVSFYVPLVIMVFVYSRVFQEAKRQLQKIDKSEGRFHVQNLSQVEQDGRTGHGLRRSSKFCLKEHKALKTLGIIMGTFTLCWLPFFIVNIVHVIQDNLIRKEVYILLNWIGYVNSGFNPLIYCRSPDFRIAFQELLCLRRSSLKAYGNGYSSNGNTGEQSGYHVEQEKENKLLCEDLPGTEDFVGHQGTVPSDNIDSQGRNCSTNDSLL

As to `COc1ccc(CCC(C)=O)cc1`, the Potency entry was “inactive”.
For `CCCCOCCOCCO`, the Potency result was “inactive”.
In the case of `CCCCCC(=O)O`, the Potency result is “inactive”.
Take `CCC(=O)O`: the Potency result was “inactive”.
Regarding `C1COCCN1`, the Potency result was “inactive”.
For `Cc1ccc(Cl)cc1` the value was “inactive”.
Consider `C[Si](O[Si](C)(C)C)O[Si](C)(C)C`, for which the Potency result was “inactive”.
With `O=CCc1ccccc1`, the Potency result is “inactive”.
Turning to `Cc1ccc(C)c(O)c1C`, the Potency entry is “inactive”.
Take `c1ccc2[nH]cnc2c1`: the Potency result was “inactive”.
Take `NC(=S)NNC(N)=S`: the Potency result was “inactive”.
`CC(=O)OC/C=C(\C)CCC=C(C)C`: the Potency result was “inactive”.
For `OC1CCCCC1`, the Potency result is “inactive”.
On to `C=CC(=O)NC(C)(C)CS(=O)(=O)O`, for which the Potency entry was “inactive”.
In the case of `C=C(C)C1CC=C(C)C(OC(C)=O)C1` (configuration not stated), the Potency entry is “inactive”.
`Cc1ccc(O)cc1`: the Potency entry is “inactive”.
`Cc1cccc(O)c1C`: the Potency result was “inactive”.
Take `COc1ccccc1[N+](=O)[O-]`: the Potency result is “inactive”.
On to `C1CNCCN1`, for which the Potency entry is “inactive”.
The result for `O=C1C(N(CO)C(=O)NCO)N(CO)C(=O)N1CO` (configuration not stated) reads “inactive”.
For the compound `CCCCCCCC(=O)OC`, the Potency entry was “inactive”.
The result for `CC(=O)OCCC(C)C` reads “inactive”; that for `Brc1ccc(Oc2ccc(Br)cc2)cc1`, “inactive”.
On to `Nc1ccn([C@H]2CC[C@@H](CO)O2)c(=O)n1`, for which the Potency entry is “inactive”.
On to `CCN1CCCC1=O`, for which the Potency result is “inactive”.
In the case of `Fc1ccc(Br)cc1`, the Potency entry is “inactive”.
`CCCCCCCCCCCC(=O)OC`: the Potency result was “inactive”.
As for `CCc1ccccc1CC`, the Potency result was “inactive”.
On to `Cc1ccc(S(=O)(=O)O)cc1C`, for which the Potency entry is “inactive”.
The result for `c1ccc(OCCOc2ccccc2)cc1` reads “inactive”; that for `CCCCC(CC)COC(=O)C(C#N)=C(c1ccccc1)c1ccccc1` (configuration not stated), “inactive”.
As for `C=C(C)C(=O)OCC(C)C`, the Potency result was “inactive”.
Regarding `COc1ccc(OC)cc1`, the Potency result was “inactive”.
Consider `OCCc1ccccc1`, for which the Potency result was “inactive”.
Consider `CC(=O)CCC=C(C)C`, for which the Potency result was “inactive”.
For `CC(C)OP(=O)(CP(=O)(OC(C)C)OC(C)C)OC(C)C`, the Potency result is “inactive”.
For the compound `CC1(C)S[C@@H]2[C@H](NC(=O)COc3ccccc3)C(=O)N2[C@H]1C(=O)O`, the Potency entry is “inactive”.
Consider `CC(C)[N+](C)(CCOC(=O)C1c2ccccc2Oc2ccccc21)C(C)C`, for which the Potency entry is “inactive”.
Turning to `CCCCCCO`, the Potency result is “inactive”.
As to `Clc1ccc(Sc2cc(Cl)c(Cl)cc2Cl)cc1`, the Potency entry was “inactive”.
Consider `CC(=O)Nc1ccc(CC(=O)O)cc1`, for which the Potency entry is “inactive”.
Turning to `Nc1ccccc1[N+](=O)[O-]`, the Potency entry was “inactive”.
As to `O=C(O)c1ccccc1C(=O)O`, the Potency entry was “inactive”.
As to `Cc1ccc2c(n1)Oc1ccc(C(C)C(=O)OCC(=O)N(C)C)cc1C2` (configuration not stated), the Potency result is “inactive”.
On to `O=[N+]([O-])c1cc(C(F)(F)F)ccc1Cl`, for which the Potency result was “inactive”.
Turning to `C=CCNCC=C`, the Potency entry was “inactive”.
In the case of `FC(F)(F)c1ccc(Cl)c(Cl)c1`, the Potency result was “inactive”.
For the compound `CCCCCCCCCCCCCCCC(=O)O`, the Potency result was “inactive”.
With `CCCCC/C(C=O)=C\c1ccccc1`, the Potency result is “inactive”.
On to `CCCCCCC(C)O` (configuration not stated), for which the Potency result was “inactive”.
The result for `Cc1ncc[nH]1` reads “inactive”.
For the compound `O=C(O)Cn1c(=O)n(Cc2ccc(Br)cc2F)c(=O)c2ccc(Cl)cc21`, the Potency result is “inactive”.
In the case of `CC(=O)CCc1ccccc1`, the Potency entry is “inactive”.
Regarding `Nc1ccc(Cl)cc1Cl`, the Potency entry was “inactive”.
For `Cc1cc(=O)[nH]c(=S)[nH]1` the value was “inactive”.
As for `c1ccc2[nH]ccc2c1`, the Potency result was “inactive”.
`CC1(C)NC(=O)NC1=O`: the Potency entry was “inactive”.
With `CCCCCCCC(=O)OCC(COC(=O)CCCCCCC)OC(=O)CCCCCCC`, the Potency entry is “inactive”.
For `Cc1cccc2ccccc12` the value was “inactive”; for `CCCC(C)=O`, “inactive”.
As for `CCCCCCOCCO`, the Potency entry is “inactive”.
As for `NC(=O)/N=N/C(N)=O`, the Potency entry was “inactive”.
Turning to `COc1ccc([N+](=O)[O-])cc1N`, the Potency result was “inactive”.
Consider `CCC(O)OCCCOC` (configuration not stated), for which the Potency entry was “inactive”.
For the compound `Cc1ccc([N+](=O)[O-])c(C)c1`, the Potency result is “inactive”.
Turning to `O=C(O)c1cccc([N+](=O)[O-])c1`, the Potency entry was “inactive”.
In the case of `CCc1ccc(O)cc1`, the Potency result was “inactive”.
`CC1(C)CC(N=C=O)CC(C)(CN=C=O)C1` (configuration not stated): the Potency result was “inactive”.
`O=C(O)Cc1cccc2ccccc12`: the Potency entry was “inactive”.
The result for `CC[Si](OC(C)=O)(OC(C)=O)OC(C)=O` reads “inactive”.
As to `CC(CCl)OP(=O)(OC(C)CCl)OC(C)CCl` (configuration not stated), the Potency result was “inactive”.
The result for `O=C=NCCCCCCN=C=O` reads “inactive”; that for `C=CC(=O)OCCCCCCCC(C)C`, “inactive”.
As to `CCCCCCC(=O)O`, the Potency result is “inactive”.
In the case of `C=CCOC(=O)CC(C)C`, the Potency result was “inactive”.
The result for `COc1ccc(O)cc1` reads “inactive”; that for `c1ccc2c(c1)ccc1cc3c(ccc4ccccc43)cc12`, “inactive”.
As for `CCCCCCCC(=O)OCC(O)CO` (configuration not stated), the Potency result is “inactive”.
In the case of `CC(=O)Oc1c(C)c(C)c2c(c1C)CC[C@@](C)(CCC[C@H](C)CCC[C@H](C)CCCC(C)C)O2`, the Potency result is “inactive”.
With `CCCCCCCCCCCCCO`, the Potency entry is “inactive”.
With `O=Cc1ccccc1O`, the Potency result was “inactive”.
The result for `O=S1(=O)CC=CC1` reads “inactive”; that for `c1ccncc1`, “inactive”.
As to `CCOC(=O)C1OC1c1ccccc1` (configuration not stated), the Potency result is “inactive”.
Regarding `CC/C=C(\C(=O)N[C@@H]1C(=O)N2C(C(=O)OCOC(=O)C(C)(C)C)=C(COC(N)=O)CS[C@H]12)c1csc(N)n1`, the Potency entry is “inactive”.
Consider `CC(=O)CC/C=C(\C)CCC=C(C)C`, for which the Potency entry was “inactive”.
`CC1=CC(=O)CC(C)(C)C1`: the Potency entry is “inactive”.
